High-throughput results from PubChem.
MBD2 inh = MBD2-methylated oligo binding inhibition; actives 0.31% (n = 370,000); TR-FRET, MBD2 binding to methylated oligonucleotide; inhibition, % at 4.4 µM; in the data active = inhibition above about 13%
Target sequence (Q9UBB5 whole entry, looked up): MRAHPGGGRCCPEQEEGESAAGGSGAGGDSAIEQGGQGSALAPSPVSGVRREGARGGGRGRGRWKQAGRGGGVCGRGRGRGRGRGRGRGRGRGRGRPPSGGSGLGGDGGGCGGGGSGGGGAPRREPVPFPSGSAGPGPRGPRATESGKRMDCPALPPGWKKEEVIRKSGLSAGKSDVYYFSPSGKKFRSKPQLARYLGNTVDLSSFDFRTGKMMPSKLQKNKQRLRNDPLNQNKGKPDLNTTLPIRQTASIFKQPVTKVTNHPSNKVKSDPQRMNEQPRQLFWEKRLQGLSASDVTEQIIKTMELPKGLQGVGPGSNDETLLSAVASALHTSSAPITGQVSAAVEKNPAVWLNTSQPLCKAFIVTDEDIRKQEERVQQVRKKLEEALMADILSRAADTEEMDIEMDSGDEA
UBC13 polyUb = human UBC13 polyubiquitination inhibition; actives 0.47% (n = 330,000); inhibition, % at 20 µM; AID 485273; UBC13 polyubiquitin chain formation, TR-FRET; P61088; in the data active = inhibition above about 45%, passing the limit was not always enough; inconclusive = no clear call, values can overlap the other calls
Target sequence (P61088 whole entry, looked up): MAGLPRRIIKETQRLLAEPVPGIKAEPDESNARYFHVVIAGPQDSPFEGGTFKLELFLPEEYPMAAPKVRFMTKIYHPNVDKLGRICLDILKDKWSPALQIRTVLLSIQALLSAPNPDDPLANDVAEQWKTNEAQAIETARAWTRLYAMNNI
Neddylation inh = blocks human cullin neddylation | P61081+Q13564 | TR-FRET cullin neddylation, biochemical | calls only at 25 µM | actives 0.58% (n = 360,000) | AID 651699; in the data active = inhibition above about 36%
UHRF1 MBD2 ctr = UHRF1 methyl-DNA binding inhibition; Q96T88; UHRF1 binding to methylated oligo, TR-FRET; actives 0.75% (n = 370,000); inhibition, % at 4.4 µM; AID 687016; in the data active = inhibition above about 21%;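 note: UHRF1 SRA domain binding a hemimethylated CpG hairpin DNA probe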
Numbers stand for hits; – = inactive; ? = inconclusive; · = no result given; + = active, no number. Hits are enriched below; roughly 1.8% of the tested compounds scored in any of these assays.

SMILES	MBD2 inh	UBC13 polyUb	Neddylation inh	UHRF1 MBD2 ctr
O=C(O)c1cn(-c2ccc(F)cc2)c2cc(Cl)c(F)cc2c1=O	–	–	–	28
CC(C(=O)Oc1ccc2c(c1)OCO2)N1C(=O)c2ccccc2C1=O (centres undefined)	·	–	·	·
N#Cc1c(SCC(=O)Nc2ccccc2C(F)(F)F)sc2c(O)cc(=O)[nH]c12	–	–	–	31
O=C(/C=C/c1cccc([N+](=O)[O-])c1)NCCc1ccc(F)cc1	–	–	–	37.6
NC(=O)C1(N2CCCCC2)CCN(C(=S)Nc2ccc(F)cc2)CC1	–	–	–	–
COc1cc(C(=O)OCC(=O)c2cc(C)n(CC3CCCO3)c2C)cc(OC)c1C (centres undefined)	–	–	–	20.9
CN(Cc1ccccc1)C(=O)C1CCC(CNS(=O)(=O)c2cccc3cccnc23)CC1 (centres undefined)	–	–	–	31.8
Cc1nc2sc(C(c3ccc(F)cc3)N3CCOCC3)c(O)n2n1 (centres undefined)	–	–	–	–
COC(=O)[C@]12C[C@H](CC(=O)NCc3ccc(C)o3)C(=O)N(Cc3ccc4c(c3)OCO4)C1=C[C@H](C(C)C)O[C@@H]2C1CC1	–	·	·	–
COc1ccc(C2=NOC(C(=O)Nc3cccnc3)C2)cc1OC (centres undefined)	–	–	–	–
O=C(CCCCCn1c(SCC(=O)c2ccccc2)nc2ccccc2c1=O)NCc1ccco1	–	–	–	–
Cc1sc2ncnc(SCC(=O)Nc3cccc(S(N)(=O)=O)c3)c2c1C	–	–	–	–
CCN(CC)C(=O)C(=O)N/N=C/c1ccc(C(=O)O)cc1	–	–	–	–
CC1CN(S(=O)(=O)c2ccc(C(=O)Nc3ccc(S(=O)(=O)Nc4ncccn4)cc3)cc2)CC(C)O1 (centres undefined)	–	–	–	36.0
CCC(Sc1nc(=O)cc(N)n1CCc1ccccc1)C(=O)Nc1ccccc1C#N (centres undefined)	–	–	–	–
COC(=O)c1c(C)oc(C)c1S(=O)(=O)N1CCOCC1	–	–	–	–
COc1cccc(NC(=O)CN(c2ccccc2OC)S(=O)(=O)c2cccs2)c1	–	–	–	–
Cc1ccc(NC(=O)CCN2CCN(C)CC2)cc1	–	–	–	–
O=C1CC(=O)Nc2cc(S(=O)(=O)NCc3cccs3)ccc2N1	–	–	–	23.6
COc1cccc(-c2nn(-c3ccccc3)cc2C(=O)NCC(=O)O)c1	–	–	–	22.3
O=C(CCc1ccccc1)N[C@@H]1c2ccccc2CC[C@H]1OCc1ccccc1	–	·	–	22.6
Cc1ccc(S(=O)(=O)NC2CCCCC2)cc1C(=O)N1CCC(C(N)=O)CC1	–	–	–	67.2
CCNC(=O)NC(=O)C(C)OC(=O)C(C)(C)Oc1ccc(Cl)cc1 (centres undefined)	–	–	–	26
O=C(Cn1nc(C(F)(F)F)cc1C1CC1)NCc1ccccc1F	–	–	–	21
Cc1cc(C)c(OCC(=O)OCC(=O)NC2CCCCCCC2)c(C)c1	–	–	–	–
SMILES	MBD2 inh	UBC13 polyUb	Neddylation inh	UHRF1 MBD2 ctr
CC(C)n1ncc2c(C(=O)NCCc3ccc(F)cc3)cc(C3CC3)nc21	–	–	+	–
COc1ccc2nccnc2c1[N+](=O)[O-]	–	–	–	30.3
CC(=O)c1ccc(OCc2cn(CC(=O)c3ccc(O)cc3)nn2)cc1	–	·	–	21
Cc1nn(-c2ccccc2)c(C)c1C(=O)OC(C)C(=O)NC1CCCCC1C (centres undefined)	–	–	–	–
CCCn1ncc(CN2CCN(CCc3ccccc3)C(CCO)C2)c1C (centres undefined)	–	–	–	–
CC(C)N(C(=O)[C@H]1C[C@H](CC(=O)NCCCN(C)C)C(=O)N2CCc3c([nH]c4cc(CCC(=O)N(C)C)ccc34)[C@]12C)C(C)C	–	·	–	21
C/C(=N\Nc1nc(C)cc(C)n1)c1ccc(C)o1	–	–	–	–
CCOc1ccccc1N1CCN(Cc2ccc(OC)c(OC)c2OC)CC1	–	–	–	–
CCc1cc(=O)oc2cc(C)c(CN3CCCC(C)C3)c(O)c12 (centres undefined)	–	–	–	27.1
COc1cccc(NC(=O)CN(C)C(=O)CSCC(=O)Nc2ccc(C)cc2)c1	–	–	–	29.1
O=C1C2C3C=CC(CC3)C2C(=O)N1c1nccs1 (centres undefined)	–	–	–	21
CCOc1ncccc1C(=O)NCCCSc1ccccc1	–	–	–	–
Cc1ccc(-n2nc(C)cc2NC(=O)CC#N)cc1	–	–	–	–
Cc1ccc(SCCC(=O)Nc2ccccc2C(=O)NC(C)C)cc1	–	–	–	22
CN1C2=N[C@@H](c3ccc(Br)cc3)CC(=O)N2/C(=C\c2ccccc2)[C@@H]1c1ccccc1	–	·	·	–
O=C(C1CCC(CNS(=O)(=O)c2ccc(F)cc2)CC1)N1CCOCC1 (centres undefined)	–	–	–	–
Cc1ccc(-c2cc(-c3n[nH]c(=S)o3)c3ccccc3n2)cc1	–	·	+	–
O=C(N/N=C/c1ccoc1)c1ccccc1O	–	–	–	–
Cc1nnc(-n2cnc3ccccc32)c2ccccc12	–	–	–	21.4
Cc1ccc(-c2nc3ccc(Cl)cn3c2CC2CCCCC2)cc1	–	·	–	–
CCOC(=O)COc1cnc2ccccc2n1	–	–	–	22.0
Cc1ccc(S(=O)(=O)Nc2ccccc2NS(=O)(=O)c2ccc(C)cc2)cc1	–	·	–	–
OC(C#CCN1CCCC1)(c1ccccc1)c1cccnc1 (centres undefined)	–	–	–	21
CC1CN(S(=O)(=O)c2cccc(C(=O)NCc3ccccn3)c2)CC(C)O1 (centres undefined)	–	–	–	28.3
Cc1cccc(Nc2nc(-c3sc(C)nc3C)cs2)c1	–	–	–	24.7
SMILES	MBD2 inh	UBC13 polyUb	Neddylation inh	UHRF1 MBD2 ctr
CCOC(=O)c1cc(NC(=O)c2cccs2)ccc1N1CCOCC1	–	–	–	–
COC(=O)c1ccc2nc(C3CCCCC3)c(Cc3cccc(Cl)c3)n2c1	–	·	–	23
CCCCCCN=C1CC(C)(C)CC(=O)/C1=C(/O)CCC	–	–	–	23
CC(=O)OCC(OC(C)=O)C(OC(C)=O)C(OC(C)=O)C(=O)Nc1ccccc1C (centres undefined)	–	–	–	–
Cn1c(=N)n(CC(=O)c2ccc(Br)cc2)c2ccccc21	–	–	–	–
Cc1cc(C(=O)OCC(=O)NCCc2ccc(S(N)(=O)=O)cc2)c2ccccc2n1	–	–	–	–
CC1Sc2ccccc2N(Cc2ccccc2)C1=O (centres undefined)	–	·	–	–
CC(C)(C)c1ccc(C(=O)NCCN2CCOCC2)cc1	–	–	–	–
CCc1nnc(NS(=O)(=O)c2ccc(NC(=O)c3cc(Cl)ccc3Cl)cc2)s1	–	–	–	–
COc1cc(C(F)(F)F)nc2ccc(C#CCOC(=O)Nc3ccccc3)cc12	–	–	–	21
COc1ccc(Cc2nnc(NC(=O)C(C)C)s2)cc1	–	–	–	30.4
CC(C)C[C@H]1CNC(=O)C(=O)N1C[C@H]1CCCN1C[C@H](CC(C)C)N1C[C@H](Cc2ccccc2)N(CC2CCCCC2)C(=O)C1=O	–	·	–	–
Cc1ccc(-c2c(C(=O)N/N=C/c3ccc4c(c3)OCO4)nnn2-c2nonc2N)cc1	–	–	+	–
O=C(COC(=O)c1ccc[nH]c1=O)NC1CCCCCC1	–	–	–	56
